Results on 1 sequence are retold here after publication PMC7862700, “An all-to-all approach to the identification of sequence-specific readers for epigenetic DNA modifications on cytosine”.

Common to all, as to test: DAPPL (digital affinity profiling via proximity ligation, sequencing); 10 mM Tris-HCl pH 7.5, 50 mM NaCl, 1 mM DTT, 4% glycerol, room temperature, 30 min; GST-TFs on glutathione beads, 16-mer random dsDNA library, 0.1% formaldehyde crosslink after washing; high values mean tight binding
In one assay the target is T1, FEV (Homo sapiens, UniProt Q99581 1-238).
T1 sequence: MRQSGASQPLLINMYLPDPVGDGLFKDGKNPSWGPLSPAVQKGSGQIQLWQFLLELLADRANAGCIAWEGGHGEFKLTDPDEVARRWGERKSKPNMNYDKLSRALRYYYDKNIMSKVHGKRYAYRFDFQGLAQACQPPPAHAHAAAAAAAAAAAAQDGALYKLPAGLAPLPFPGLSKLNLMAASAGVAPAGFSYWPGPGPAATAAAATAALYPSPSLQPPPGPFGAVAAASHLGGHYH
Particulars: protein: recombinant; tags: N-terminal GST; dsDNA, one strand shown. In short, it runs like this:
(§1)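 A tag-only sample was pooled with DNA-barcoded human transcription factors that had been expressed in yeast as GST fusions and captured on glutathione beads. The pools were incubated for 30 min at room temperature with 200 nmole of a random double-stranded 16-mer DNA library in Tris/NaCl/DTT/glycerol buffer, then washed, crosslinked with 0.1% formaldehyde, proximity-ligated (BsaI/T4 ligase, 1 h, 37 °C), PCR-amplified and sequenced on an Illumina NextSeq500. Binding signal is each hexamer's read frequency for a factor divided by its frequency for the tag-only sample.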

For the next assay, the target named is ETV5 (Homo sapiens, UniProt P41161 1-510). The settings on record: protein: recombinant; tags: N-terminal GST; dsDNA, one strand shown. An outline of the steps: as §1
Sequence of ETV5 (P41161 whole entry): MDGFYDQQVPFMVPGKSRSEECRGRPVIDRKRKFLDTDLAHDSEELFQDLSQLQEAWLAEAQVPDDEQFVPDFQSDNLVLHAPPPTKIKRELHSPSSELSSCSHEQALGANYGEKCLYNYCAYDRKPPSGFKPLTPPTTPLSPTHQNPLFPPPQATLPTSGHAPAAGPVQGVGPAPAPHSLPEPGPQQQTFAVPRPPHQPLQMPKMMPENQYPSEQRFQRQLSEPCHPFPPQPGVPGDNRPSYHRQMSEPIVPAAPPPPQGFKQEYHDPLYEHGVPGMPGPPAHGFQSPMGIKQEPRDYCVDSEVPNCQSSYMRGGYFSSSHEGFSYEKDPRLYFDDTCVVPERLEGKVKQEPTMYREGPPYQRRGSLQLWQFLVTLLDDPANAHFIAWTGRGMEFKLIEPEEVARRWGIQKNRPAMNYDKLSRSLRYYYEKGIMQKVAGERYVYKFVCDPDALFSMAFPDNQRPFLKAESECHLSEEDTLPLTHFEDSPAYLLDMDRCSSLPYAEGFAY
Another assay has as its target HSF1 (Homo sapiens, UniProt Q00613 1-529). Particulars: protein: recombinant; tags: N-terminal GST; chain copies: 3; dsDNA, one strand shown. An outline of the steps: as §1
In a further assay the target is T2, SPIC (Homo sapiens, UniProt Q8N5J4 1-248).
T2 sequence: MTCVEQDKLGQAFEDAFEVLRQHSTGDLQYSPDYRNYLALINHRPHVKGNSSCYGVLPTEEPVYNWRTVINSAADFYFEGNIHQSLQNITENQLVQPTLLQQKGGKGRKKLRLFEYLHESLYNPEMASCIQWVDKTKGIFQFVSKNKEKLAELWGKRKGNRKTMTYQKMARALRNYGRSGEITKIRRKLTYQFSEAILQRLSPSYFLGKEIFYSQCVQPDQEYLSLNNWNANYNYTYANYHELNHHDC
Particulars: protein: recombinant; tags: N-terminal GST; dsDNA, one strand shown. In short, it runs like this:
as §1

In another assay the target is ELF4 (Homo sapiens, UniProt Q99607 1-663). The settings on record: protein: recombinant; tags: N-terminal GST; dsDNA, one strand shown. In short, it runs like this: as §1
Sequence of ELF4 (Q99607 whole entry): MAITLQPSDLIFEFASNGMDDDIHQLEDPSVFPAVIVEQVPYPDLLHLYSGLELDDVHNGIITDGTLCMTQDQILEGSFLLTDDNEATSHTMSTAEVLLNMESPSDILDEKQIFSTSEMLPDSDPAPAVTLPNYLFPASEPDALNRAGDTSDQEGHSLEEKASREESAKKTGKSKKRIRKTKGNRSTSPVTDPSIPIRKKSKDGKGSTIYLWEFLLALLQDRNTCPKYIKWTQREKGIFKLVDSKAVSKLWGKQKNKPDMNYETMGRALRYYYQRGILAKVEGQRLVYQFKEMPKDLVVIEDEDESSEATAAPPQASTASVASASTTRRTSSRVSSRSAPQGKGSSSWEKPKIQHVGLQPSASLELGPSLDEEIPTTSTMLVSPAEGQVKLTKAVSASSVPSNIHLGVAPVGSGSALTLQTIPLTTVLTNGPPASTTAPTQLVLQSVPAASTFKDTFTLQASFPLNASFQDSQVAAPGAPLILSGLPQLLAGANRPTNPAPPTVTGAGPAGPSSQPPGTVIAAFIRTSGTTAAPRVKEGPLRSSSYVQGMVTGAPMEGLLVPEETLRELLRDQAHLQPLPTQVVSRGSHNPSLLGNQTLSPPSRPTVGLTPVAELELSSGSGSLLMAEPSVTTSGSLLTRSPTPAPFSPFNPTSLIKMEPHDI
The next assay has as its target T3, ELK4 (Homo sapiens, UniProt P28324-2 1-405).
T3 sequence: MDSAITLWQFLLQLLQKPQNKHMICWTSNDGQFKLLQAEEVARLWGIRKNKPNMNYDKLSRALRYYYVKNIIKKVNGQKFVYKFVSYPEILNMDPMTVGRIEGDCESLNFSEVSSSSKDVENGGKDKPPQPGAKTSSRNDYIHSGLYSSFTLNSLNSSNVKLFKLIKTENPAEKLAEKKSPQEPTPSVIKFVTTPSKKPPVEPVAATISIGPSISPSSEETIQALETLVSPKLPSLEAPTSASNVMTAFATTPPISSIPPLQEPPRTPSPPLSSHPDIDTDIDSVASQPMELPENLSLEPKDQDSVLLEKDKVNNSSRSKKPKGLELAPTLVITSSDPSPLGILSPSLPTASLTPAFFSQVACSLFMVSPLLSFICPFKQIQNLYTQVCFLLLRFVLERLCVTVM
The settings on record: protein: recombinant; tags: N-terminal GST; dsDNA, one strand shown. An outline of the steps:
as §1

The next assay addresses T4, ETV2 (Homo sapiens, UniProt O00321 1-342).
T4 sequence: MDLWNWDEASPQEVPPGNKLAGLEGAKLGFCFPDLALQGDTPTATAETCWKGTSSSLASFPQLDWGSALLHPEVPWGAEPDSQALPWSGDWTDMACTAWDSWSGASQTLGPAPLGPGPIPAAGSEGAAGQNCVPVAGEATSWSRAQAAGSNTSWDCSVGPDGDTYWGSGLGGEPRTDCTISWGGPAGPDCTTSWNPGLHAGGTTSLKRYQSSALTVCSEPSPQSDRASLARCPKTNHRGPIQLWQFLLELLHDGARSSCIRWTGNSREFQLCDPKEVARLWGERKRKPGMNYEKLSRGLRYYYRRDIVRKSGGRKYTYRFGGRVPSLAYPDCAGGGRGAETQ
Particulars: protein: recombinant; tags: N-terminal GST; dsDNA, one strand shown. In short, it runs like this:
as §1

In the next assay the target is T5, ELF3 (Homo sapiens, UniProt P78545 1-371).
T5 sequence: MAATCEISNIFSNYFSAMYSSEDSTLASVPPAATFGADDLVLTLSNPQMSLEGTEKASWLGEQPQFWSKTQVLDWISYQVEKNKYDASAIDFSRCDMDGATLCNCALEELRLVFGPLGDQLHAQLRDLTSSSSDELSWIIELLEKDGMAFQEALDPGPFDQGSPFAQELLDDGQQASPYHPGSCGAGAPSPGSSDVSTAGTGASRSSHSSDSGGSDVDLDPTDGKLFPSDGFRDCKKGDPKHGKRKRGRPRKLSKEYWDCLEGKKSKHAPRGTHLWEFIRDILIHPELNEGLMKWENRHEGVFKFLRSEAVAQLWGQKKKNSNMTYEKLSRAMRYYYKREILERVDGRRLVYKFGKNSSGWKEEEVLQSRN
Particulars: protein: recombinant; tags: N-terminal GST; dsDNA, one strand shown. An outline of the steps: as §1

Another assay concerns the target CRX (Homo sapiens, UniProt O43186 1-299). Particulars: protein: recombinant; tags: N-terminal GST; dsDNA, one strand shown. An outline of the steps:
as §1

A further assay addresses ETV1 (Homo sapiens, UniProt P50549 1-477). Particulars: protein: recombinant; tags: N-terminal GST; dsDNA, one strand shown. An outline of the steps:
as §1

The target in the next assay is T6, ERF (Homo sapiens, UniProt P50548 1-548).
T6 sequence: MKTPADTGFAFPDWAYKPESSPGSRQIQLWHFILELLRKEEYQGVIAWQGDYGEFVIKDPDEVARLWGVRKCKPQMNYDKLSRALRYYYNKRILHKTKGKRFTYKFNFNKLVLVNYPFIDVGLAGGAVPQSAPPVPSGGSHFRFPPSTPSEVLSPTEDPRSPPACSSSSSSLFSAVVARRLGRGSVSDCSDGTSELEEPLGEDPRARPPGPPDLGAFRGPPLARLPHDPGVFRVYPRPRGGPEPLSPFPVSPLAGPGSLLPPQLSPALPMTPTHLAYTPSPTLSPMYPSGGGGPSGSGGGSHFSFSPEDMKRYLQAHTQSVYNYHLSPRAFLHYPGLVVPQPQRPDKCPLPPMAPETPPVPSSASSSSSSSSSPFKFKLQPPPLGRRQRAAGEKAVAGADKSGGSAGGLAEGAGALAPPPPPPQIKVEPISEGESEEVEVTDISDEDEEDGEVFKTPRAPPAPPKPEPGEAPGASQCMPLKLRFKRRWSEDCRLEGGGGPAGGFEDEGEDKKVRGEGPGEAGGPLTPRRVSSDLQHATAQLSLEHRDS
Particulars: protein: recombinant; tags: N-terminal GST; dsDNA, one strand shown. An outline of the steps: as §1

For the next assay, the target named is T7, ETV3L (Homo sapiens, UniProt Q6ZN32 1-361).
T7 sequence: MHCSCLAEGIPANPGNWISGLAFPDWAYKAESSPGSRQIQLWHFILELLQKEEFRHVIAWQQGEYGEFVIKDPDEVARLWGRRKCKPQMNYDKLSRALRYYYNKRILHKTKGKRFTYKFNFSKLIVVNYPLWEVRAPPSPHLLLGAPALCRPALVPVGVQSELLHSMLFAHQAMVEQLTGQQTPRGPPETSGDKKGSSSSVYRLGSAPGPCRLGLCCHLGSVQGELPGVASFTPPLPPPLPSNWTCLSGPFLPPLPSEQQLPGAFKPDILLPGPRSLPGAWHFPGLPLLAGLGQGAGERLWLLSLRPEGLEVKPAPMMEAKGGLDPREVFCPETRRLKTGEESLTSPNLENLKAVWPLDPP
Particulars: protein: recombinant; tags: N-terminal GST; dsDNA, one strand shown. An outline of the steps:
as §1

The target in the next assay is T8, ETS2 (Homo sapiens, UniProt P15036 1-469).
T8 sequence: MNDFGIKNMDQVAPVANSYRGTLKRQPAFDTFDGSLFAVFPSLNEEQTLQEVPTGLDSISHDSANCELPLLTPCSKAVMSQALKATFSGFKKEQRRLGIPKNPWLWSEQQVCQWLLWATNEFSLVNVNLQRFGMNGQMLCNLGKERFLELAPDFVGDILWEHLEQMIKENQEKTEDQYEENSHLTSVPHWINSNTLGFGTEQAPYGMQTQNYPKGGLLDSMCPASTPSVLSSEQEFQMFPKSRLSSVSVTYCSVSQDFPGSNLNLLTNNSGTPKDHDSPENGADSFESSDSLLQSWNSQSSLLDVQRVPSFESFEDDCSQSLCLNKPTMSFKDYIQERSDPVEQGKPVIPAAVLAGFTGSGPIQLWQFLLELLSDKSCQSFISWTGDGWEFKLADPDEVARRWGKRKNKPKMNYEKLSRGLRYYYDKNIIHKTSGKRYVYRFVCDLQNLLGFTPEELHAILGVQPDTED
The settings on record: protein: recombinant; tags: N-terminal GST; dsDNA, one strand shown. In short, it runs like this: as §1

Another assay concerns the target T9, SPDEF (Homo sapiens, UniProt O95238 1-335).
T9 sequence: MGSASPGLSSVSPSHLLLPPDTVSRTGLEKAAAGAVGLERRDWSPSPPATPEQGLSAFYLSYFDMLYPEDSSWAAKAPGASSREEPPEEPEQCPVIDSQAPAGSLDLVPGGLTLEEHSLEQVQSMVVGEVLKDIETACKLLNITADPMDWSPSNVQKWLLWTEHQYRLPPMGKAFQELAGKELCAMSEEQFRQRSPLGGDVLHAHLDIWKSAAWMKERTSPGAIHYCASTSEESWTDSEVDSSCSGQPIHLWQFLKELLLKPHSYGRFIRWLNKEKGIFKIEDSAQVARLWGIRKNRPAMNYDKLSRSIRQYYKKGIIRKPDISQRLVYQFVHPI
The settings on record: protein: recombinant; tags: N-terminal GST; dsDNA, one strand shown. An outline of the steps: as §1

The target in another assay is T10, ETV7 (Homo sapiens, UniProt Q9Y603 1-341).
T10 sequence: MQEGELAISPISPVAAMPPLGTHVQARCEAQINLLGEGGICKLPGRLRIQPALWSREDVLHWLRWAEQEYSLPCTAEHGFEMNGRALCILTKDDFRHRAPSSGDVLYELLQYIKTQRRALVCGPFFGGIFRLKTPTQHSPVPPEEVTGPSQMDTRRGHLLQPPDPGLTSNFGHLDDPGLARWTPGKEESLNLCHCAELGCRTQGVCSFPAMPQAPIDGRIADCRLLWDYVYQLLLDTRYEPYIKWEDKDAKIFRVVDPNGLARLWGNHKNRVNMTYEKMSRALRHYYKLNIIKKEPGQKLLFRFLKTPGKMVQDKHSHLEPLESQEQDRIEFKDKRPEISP
Particulars: protein: recombinant; tags: N-terminal GST; dsDNA, one strand shown. In short, it runs like this:
as §1

The target in a further assay is T11, ELF5 (Homo sapiens, UniProt Q9UKW6-2 1-255).
T11 sequence: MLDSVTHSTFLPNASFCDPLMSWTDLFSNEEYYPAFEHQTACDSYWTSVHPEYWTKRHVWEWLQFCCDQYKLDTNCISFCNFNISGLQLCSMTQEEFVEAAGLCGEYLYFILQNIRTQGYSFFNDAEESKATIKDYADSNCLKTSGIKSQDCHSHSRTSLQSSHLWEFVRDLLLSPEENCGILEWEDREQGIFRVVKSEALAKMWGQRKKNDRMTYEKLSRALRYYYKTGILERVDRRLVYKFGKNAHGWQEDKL
The settings on record: protein: recombinant; tags: N-terminal GST; dsDNA, one strand shown. In short, it runs like this: as §1

The target in the next assay is T12, ETV3 (Homo sapiens, UniProt P41162-2 1-143).
T12 sequence: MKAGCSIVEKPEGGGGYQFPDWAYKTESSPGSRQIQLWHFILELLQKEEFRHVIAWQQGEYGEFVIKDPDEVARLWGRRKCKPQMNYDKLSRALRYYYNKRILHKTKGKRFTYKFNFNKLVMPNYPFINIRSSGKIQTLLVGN
The settings on record: protein: recombinant; tags: N-terminal GST; dsDNA, one strand shown. An outline of the steps:
as §1

The target in another assay is ETV6 (Homo sapiens, UniProt P41212 1-452). The settings on record: protein: recombinant; tags: N-terminal GST; dsDNA, one strand shown. An outline of the steps:
as §1

Sequence of CRX (O43186 whole entry): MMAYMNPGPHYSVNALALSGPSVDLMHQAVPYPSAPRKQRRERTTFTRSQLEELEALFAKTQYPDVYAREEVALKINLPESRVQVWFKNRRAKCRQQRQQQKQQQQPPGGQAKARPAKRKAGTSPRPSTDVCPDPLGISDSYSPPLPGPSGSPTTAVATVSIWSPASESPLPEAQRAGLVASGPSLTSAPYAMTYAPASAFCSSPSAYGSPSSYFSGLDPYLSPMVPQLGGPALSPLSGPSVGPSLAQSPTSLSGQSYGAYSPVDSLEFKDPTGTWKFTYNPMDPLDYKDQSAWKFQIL
Sequence of ETV1 (P50549 whole entry): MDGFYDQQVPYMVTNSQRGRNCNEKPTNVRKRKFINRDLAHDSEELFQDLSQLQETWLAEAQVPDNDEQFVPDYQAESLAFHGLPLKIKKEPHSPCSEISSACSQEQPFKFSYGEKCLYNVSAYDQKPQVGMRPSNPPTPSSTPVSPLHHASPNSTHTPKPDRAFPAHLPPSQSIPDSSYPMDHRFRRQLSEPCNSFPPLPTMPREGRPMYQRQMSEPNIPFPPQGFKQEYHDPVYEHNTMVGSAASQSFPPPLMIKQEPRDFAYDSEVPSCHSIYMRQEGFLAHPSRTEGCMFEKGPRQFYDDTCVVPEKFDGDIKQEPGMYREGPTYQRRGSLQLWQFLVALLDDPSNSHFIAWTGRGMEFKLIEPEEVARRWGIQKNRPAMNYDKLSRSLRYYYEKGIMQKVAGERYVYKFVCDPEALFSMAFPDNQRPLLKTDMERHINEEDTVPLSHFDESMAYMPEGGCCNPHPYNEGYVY
Sequence of ETV6 (P41212 whole entry): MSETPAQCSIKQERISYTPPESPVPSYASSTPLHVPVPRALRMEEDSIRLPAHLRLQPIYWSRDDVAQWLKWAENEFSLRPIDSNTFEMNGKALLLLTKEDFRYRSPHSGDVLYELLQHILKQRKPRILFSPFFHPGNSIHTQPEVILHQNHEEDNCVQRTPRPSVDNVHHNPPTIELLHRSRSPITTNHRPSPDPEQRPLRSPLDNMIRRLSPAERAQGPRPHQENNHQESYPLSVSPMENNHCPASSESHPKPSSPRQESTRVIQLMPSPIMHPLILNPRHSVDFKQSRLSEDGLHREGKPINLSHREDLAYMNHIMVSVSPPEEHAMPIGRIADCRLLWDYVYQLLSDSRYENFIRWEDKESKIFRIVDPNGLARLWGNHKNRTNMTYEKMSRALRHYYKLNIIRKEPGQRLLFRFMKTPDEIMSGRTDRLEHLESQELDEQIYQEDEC
Sequence of HSF1 (Q00613 whole entry): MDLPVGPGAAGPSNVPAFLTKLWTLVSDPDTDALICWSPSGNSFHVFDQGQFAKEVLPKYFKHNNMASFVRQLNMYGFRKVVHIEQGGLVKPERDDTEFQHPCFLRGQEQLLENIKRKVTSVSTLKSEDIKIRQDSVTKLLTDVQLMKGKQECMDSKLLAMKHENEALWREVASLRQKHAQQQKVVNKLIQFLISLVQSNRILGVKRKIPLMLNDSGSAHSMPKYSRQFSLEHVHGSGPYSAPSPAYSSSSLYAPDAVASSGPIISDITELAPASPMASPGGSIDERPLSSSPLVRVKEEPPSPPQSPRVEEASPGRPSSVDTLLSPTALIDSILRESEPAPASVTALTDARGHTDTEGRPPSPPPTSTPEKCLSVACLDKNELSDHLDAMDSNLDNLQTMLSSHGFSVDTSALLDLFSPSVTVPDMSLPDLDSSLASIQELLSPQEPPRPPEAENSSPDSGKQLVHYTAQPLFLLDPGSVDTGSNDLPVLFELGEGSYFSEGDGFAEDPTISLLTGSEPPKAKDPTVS

Turning to AACTAC, the binding signal in the assay with FEV is 1.35 fold enrichment (6-mer frequency, TF over GST control); in the assay with ETV5 it was 1.38 fold enrichment (6-mer frequency, TF over GST control); with HSF1, 1.22 fold enrichment (6-mer frequency, TF over GST control); with SPIC, 1.35 fold enrichment (6-mer frequency, TF over GST control); in the assay with ELF4 it was 1.39 fold enrichment (6-mer frequency, TF over GST control); in the assay with ELK4 it was 1.32 fold enrichment (6-mer frequency, TF over GST control). The binding signal in the assay with ETV2 was 1.42 fold enrichment (6-mer frequency, TF over GST control); with ELF3, 1.31 fold enrichment (6-mer frequency, TF over GST control); with CRX, 1.2 fold enrichment (6-mer frequency, TF over GST control); in the assay with ETV1, 1.34 fold enrichment (6-mer frequency, TF over GST control); with ERF it was 1.54 fold enrichment (6-mer frequency, TF over GST control); with ETV3L it was 1.44 fold enrichment (6-mer frequency, TF over GST control). The binding signal was 1.42 fold enrichment (6-mer frequency, TF over GST control) with ETS2; 1.48 fold enrichment (6-mer frequency, TF over GST control) with SPDEF; 1.39 fold enrichment (6-mer frequency, TF over GST control) in the assay with ETV7; 1.5 fold enrichment (6-mer frequency, TF over GST control) in the assay with ELF5; 1.45 fold enrichment (6-mer frequency, TF over GST control) with ETV3; 1.51 fold enrichment (6-mer frequency, TF over GST control) with ETV6.
